SMILES strings stand for the structures. Where a name gives a salt, the structure may show the parent alone. ± gives the standard deviation of the averaged measurements. In all, about 1,300 compounds were measured (“normalised cell viability”: median about 1, lowest 2% from about 0.14 on). This is one part of a sample in which the lowest values are shown more often than they occur.

This assay concerns V-C8 (BRCA2-deficient hamster cells). As to the kind of experiment: normalised cell viability (fraction of plate median); higher = more viable cells (less toxic). The following applies: 5 µM. Summed up:
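Cell viability was measured with a resazurin assay, normalised to the plate median (modified robust per cent of sample) and averaged over triplicate wells. Hamster V-C8 cells lacking BRCA2 and V-C8 cells with BRCA2 restored were seeded in 96-well plates. After 24 h, library drugs from 10 mM DMSO stocks were added at a final 5 μM in 100 μl medium and left for 3 days (screen 1) or 6 days (screen 2), with solvent-only wells alongside.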

Turning to `COC(=O)Nc1nc2cc(C(=O)c3cccs3)ccc2[nH]1` [Nocodazole], the normalised cell viability is 0.147 ± 0.0062 (treatment time: 3 days) and 0.128 ± 0.004 (treatment time: 6 days).
On to `COC1=C(OC)C(=O)C(CCCCCCCCCCO)=C(C)C1=O` [Idebenone], for which the normalised cell viability came out at 0.648 ± 0.036 (treatment time: 3 days) and 0.713 ± 0.04 (treatment time: 6 days).
`CC(C)c1ccc2oc3nc(N)c(C(=O)O)cc3c(=O)c2c1` [Amlexanox]: the normalised cell viability by setting is: (treatment time: 3 days) 0.933 ± 0.034; (treatment time: 6 days) 1.03 ± 0.089.
With `CN1CCCC(CC2c3ccccc3Sc3ccccc32)C1` (centres undefined) [Metixene hydrochloride], the normalised cell viability runs as follows: (treatment time: 3 days) 0.57 ± 0.02; (treatment time: 6 days) 0.69 ± 0.052.
The corresponding values for `COC(=O)Nc1nc2cc(Sc3ccccc3)ccc2[nH]1` [Fenbendazole] are 0.187 ± 0.0098 and 0.181 ± 0.013.
The corresponding values for `CC(C)OC(=O)CCC/C=C\C[C@@H]1[C@@H](CC[C@@H](O)CCc2ccccc2)[C@H](O)C[C@@H]1O` [Latanoprost] are 1.13 ± 0.11 and 1.05 ± 0.041.
For the molecule `CC(C)(C)NCC(O)COc1cccc2c1CC(O)C(O)C2` (centres undefined) [Nadolol], the normalised cell viability is, setting by setting: (treatment time: 3 days) 1.02 ± 0.073; (treatment time: 6 days) 1.04 ± 0.035.
The molecule `COCCOC(=O)C1=C(C)NC(C)=C(C(=O)OC/C=C/c2ccccc2)C1c1cccc([N+](=O)[O-])c1` (centres undefined) [Cilnidipine] came in with a normalised cell viability (treatment time: 3 days) of 0.98 ± 0.03 and a normalised cell viability (treatment time: 6 days) of 1.01 ± 0.015.
The corresponding values for `Cn1c(=O)c2c(ncn2CCO)n(C)c1=O` [Etofylline] are 1.03 ± 0.052 and 0.996 ± 0.039.
As to `CCCCc1cc2ccccc2c(OCCN(C)C)n1` [Dimethisoquin hydrochloride], the normalised cell viability reads like this: (treatment time: 3 days) 1.03 ± 0.087; (treatment time: 6 days) 1.04 ± 0.05.
With `c1ccc(CNc2ncnc3nc[nH]c23)cc1` [Aminopurine, 6-benzyl], the normalised cell viability reads like this: (treatment time: 3 days) 0.947 ± 0.1; (treatment time: 6 days) 0.94 ± 0.075.
Take `CCOc1ccc2c(c1)C(C)=CC(C)(C)N2` [Ethoxyquin]: the normalised cell viability reads like this: (treatment time: 3 days) 0.883 ± 0.014; (treatment time: 6 days) 1.2 ± 0.26.
Regarding `O=C(O)[C@H]1/C(=C/CO)O[C@@H]2CC(=O)N21` [Potassium clavulanate], the normalised cell viability (treatment time: 3 days) worked out at 1 ± 0.03 and the normalised cell viability (treatment time: 6 days) amounted to 0.984 ± 0.039.
On to `COC(=O)Nc1nc2cc([S+]([O-])c3ccccc3)ccc2[nH]1` (centres undefined) [Oxfendazol], for which the normalised cell viability (treatment time: 3 days) was 0.712 ± 0.076 and the normalised cell viability (treatment time: 6 days) was determined as 0.775 ± 0.014.
In the case of `CC(C)NCC(O)c1ccc(O)c(O)c1` (single isomer, unassigned; (-)) [(-)-Isoproterenol hydrochloride], the normalised cell viability (treatment time: 3 days) came to 1 ± 0.035 and the normalised cell viability (treatment time: 6 days) was 0.952 ± 0.015.
The like results for `C#C[C@]1(O)CC[C@H]2[C@@H]3CCC4=CCCC[C@@H]4[C@H]3CC[C@@]21C` [Lynestrenol] were, in that order, 1.1 ± 0.046 and 1.12 ± 0.063.
The corresponding values for `CC(=O)N(O)CCCCCNC(=O)CCC(=O)N(O)CCCCCNC(=O)CCC(=O)N(O)CCCCCN` [Deferoxamine mesylate] are 0.305 ± 0.021 and 0.198 ± 0.011.
Regarding `Cc1cc(-n2c(=O)[nH]c(=O)n(C)c2=O)ccc1Oc1ccc(SC(F)(F)F)cc1` [Toltrazuril], the normalised cell viability is 1.07 ± 0.044 (treatment time: 3 days) and 1 ± 0.073 (treatment time: 6 days).
The corresponding values for `CC[C@]12CCCN3CCc4c(n(c5ccccc45)C(=O)C1)[C@@H]32` [Eburnamonine (-)] are 0.362 ± 0.016 and 0.643 ± 0.11.
Take `COC(=O)Nc1nc2cc(C(=O)c3ccc(F)cc3)ccc2[nH]1` [Flubendazol]: the normalised cell viability by setting is: (treatment time: 3 days) 0.148 ± 0.019; (treatment time: 6 days) 0.16 ± 0.0047.
As for `C1CCC(C(CC2CCCCN2)C2CCCCC2)CC1` (centres undefined) [Perhexiline maleate], the normalised cell viability was found to be 0.126 ± 0.011 (treatment time: 3 days) and 0.109 ± 0.0083 (treatment time: 6 days).
On to `CC(C)Cn1cnc2c(N)nc3ccccc3c21` [Imiquimod], for which the normalised cell viability reads like this: (treatment time: 3 days) 1.11 ± 0.044; (treatment time: 6 days) 1.02 ± 0.064.
Turning to `CCCOc1ccc2[nH]c(NC(=O)OC)nc2c1` [Oxibendazol], the normalised cell viability reads like this: (treatment time: 3 days) 0.185 ± 0.0067; (treatment time: 6 days) 0.183 ± 0.0049.
`CC(C)(C)C(=O)OCOC(=O)[C@@H]1N2C(=O)[C@@H](NC(=O)[C@H](N)c3ccccc3)[C@H]2SC1(C)C` [Pivampicillin]: the normalised cell viability was 1.02 ± 0.075 (treatment time: 3 days) and 1.01 ± 0.1 (treatment time: 6 days).
`N#Cc1ccc(C2CCCc3cncn32)cc1` (centres undefined) [Fadrozole hydrochloride] had a normalised cell viability (treatment time: 3 days) of 1.01 ± 0.087 and a normalised cell viability (treatment time: 6 days) of 0.97 ± 0.079.
`Cc1ncc(C[n+]2csc(CCO)c2C)c(N)n1` [Thiamine hydrochloride] registered a normalised cell viability (treatment time: 3 days) of 1.05 ± 0.029 and a normalised cell viability (treatment time: 6 days) of 1.05 ± 0.016.
`COc1ccc2[nH]cc(CCNC(C)=O)c2c1` [Melatonin]: the normalised cell viability reads like this: (treatment time: 3 days) 1.16 ± 0.068; (treatment time: 6 days) 1 ± 0.058.
Consider `Cc1nc(=O)c2cc(CN(C)c3ccc(C(=O)N[C@@H](CCC(=O)O)C(=O)O)s3)ccc2[nH]1` [Raltitrexed], for which the normalised cell viability was determined as 0.332 ± 0.028 (treatment time: 3 days) and 0.432 ± 0.075 (treatment time: 6 days).
Regarding `COc1cccc2c1C(=O)c1c(O)c3c(c(O)c1C2=O)C[C@@](O)(C(=O)CO)C[C@@H]3O[C@H]1C[C@H](N)[C@H](O)[C@H](C)O1` [Doxorubicin hydrochloride], the normalised cell viability stood at 0.127 ± 0.0054 (treatment time: 3 days) and 0.113 ± 0.0072 (treatment time: 6 days).
Turning to `CC(C)NC(=N)NC(=N)Nc1ccc(Cl)cc1` [Proguanil hydrochloride], the normalised cell viability runs as follows: (treatment time: 3 days) 0.196 ± 0.012; (treatment time: 6 days) 0.189 ± 0.014.
On to `Cc1cc2cc3c(C)cc(=O)oc3c(C)c2o1` [Trioxsalen], for which the normalised cell viability is, setting by setting: (treatment time: 3 days) 1.04 ± 0.047; (treatment time: 6 days) 1.07 ± 0.027.
As to `C=C(NC(=O)C(=C)NC(=O)c1csc(C2=N[C@@H]3c4csc(n4)[C@H]4NC(=O)c5csc(n5)[C@H]([C@](C)(O)[C@@H](C)O)NC(=O)[C@H]5CSC(=N5)/C(=C/C)NC(=O)[C@H]([C@@H](C)O)NC(=O)c5csc(n5)[C@]3(CC2)NC(=O)[C@H](C)NC(=O)C(=C)NC(=O)[C@H](C)NC(=O)[C@H]([C@@H](C)CC)N[C@@H]2C=Cc3c([C@H](C)O)cc(nc3[C@H]2O)C(=O)O[C@@H]4C)n1)C(N)=O` [Thiostrepton], the normalised cell viability is, setting by setting: (treatment time: 3 days) 0.14 ± 0.011; (treatment time: 6 days) 0.126 ± 0.0091.

The record behind these values is the supplement of paper PMC6609913.
